Composite z-score, composite Z-score and z-score data for six compounds are collected here from PubChem BioAssay.

Each structure is given as a SMILES string. Calls of active or inactive are those of the source.

In one assay the target is Albumin (Bos taurus) (UniProt P02769). Put plainly: compounds binding labelled BSA control protein – biochemical, small-molecule microarray, Alexa647 label, 635/667 nm fluorescence, artefact control for SMM control protein annotation, profiling panel (AID 1118).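 Also: score merges 667 nm emission intensity and signal-to-noise per printed compound spot.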 Particulars: BSA-A647 binding, fluorescence 635 nm, higher = more signal.
Sequence of Albumin (Bos taurus) (P02769 whole entry, looked up): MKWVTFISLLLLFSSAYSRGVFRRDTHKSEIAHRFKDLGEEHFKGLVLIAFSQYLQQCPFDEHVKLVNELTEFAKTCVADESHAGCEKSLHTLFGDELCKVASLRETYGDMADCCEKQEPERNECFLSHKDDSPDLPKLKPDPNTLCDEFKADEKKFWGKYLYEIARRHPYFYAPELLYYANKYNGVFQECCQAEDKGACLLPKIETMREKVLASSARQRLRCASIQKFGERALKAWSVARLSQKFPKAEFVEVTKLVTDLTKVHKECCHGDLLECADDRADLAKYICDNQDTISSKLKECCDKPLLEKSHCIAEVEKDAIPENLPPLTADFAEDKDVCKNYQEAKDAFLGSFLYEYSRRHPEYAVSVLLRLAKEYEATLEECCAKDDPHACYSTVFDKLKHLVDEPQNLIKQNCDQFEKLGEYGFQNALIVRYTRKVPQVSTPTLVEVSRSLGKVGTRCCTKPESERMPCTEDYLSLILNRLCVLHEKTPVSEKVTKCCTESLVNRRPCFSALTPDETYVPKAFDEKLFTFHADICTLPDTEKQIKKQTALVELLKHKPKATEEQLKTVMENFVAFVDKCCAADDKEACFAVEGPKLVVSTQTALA
The nature of assay [1]: probe aXIP binding to arrayed compounds – biochemical, NeuroSMM set, 635/667 nm fluorescence, primary screen (AID 1119).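 Also: probe is the protein aXip251-270 applied at 1 µg/mL to compound-printed slides; binding of probe to printed compounds measured as 667 nm fluorescence plus signal to noise.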 The following applies: small-molecule microarray, higher = more signal, called active from +8 up or from −8 down.
A short description of assay [2]: probe aNOTCH3 binding on compound microarray – biochemical, small-molecule microarray, 635/667 nm fluorescence, primary screen (AID 1120).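 Also: probe is a biotin-tagged antibody raised against NOTCH3 rather than NOTCH3 protein; score merges spot fluorescence near 667 nm with spot signal to noise.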 Particulars: higher = more signal.
Assay [3] is described as follows: probe aNOTCH2 binding on compound microarray – biochemical, small-molecule microarray, 635/667 nm fluorescence, primary screen (AID 1121).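 Also: score merges feature fluorescence read at 667 nm with its signal to noise.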 The following applies: higher = more signal.
The target of assay [4] is Carbonic anhydrase 2 (Homo sapiens) (UniProt P00918). Put plainly: compounds binding carbonic anhydrase 2 – biochemical, small-molecule microarray, Alexa647-labelled CAII, profiling panel (AID 1122). The following applies: CAII-A647 binding fluorescence, higher = more signal.
Assay [5] in a line: COS7 lysate on small-molecule microarray, probe aHis, 635 nm (AID 1123).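 Also: z-score combines 667nm fluorescence intensity with signal-to-noise per printed compound spot.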 Particulars: COS7 cell lysate, fluorescence, higher = more signal.
Assay [6] can be described thus: probe aLAP1 signal on lysate-treated microarray – cell lysate, small-molecule microarray, COS7 lysate, primary screen (AID 1124).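 Also: lysate comes from COS7 cells expressing LAP1 and is applied at 0.3 µg/mL; score merges spot fluorescence near 667 nm with signal-to-noise over triplicate slides.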 Particulars: probe aLAP1, fluorescence, higher = more signal.
For a further assay, the system named is Sam68 (KHDRBS1). Description: compounds binding KHDRBS1 protein – biochemical, small-molecule microarray, 635 nm fluorescence, primary screen (AID 1125).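 Also: score merges 667 nm channel intensity with signal to noise over triplicate slides.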 The following applies: higher = more signal.
Assay [7] concerns Chordin-like protein 2 (CHRDL2). Put plainly: compounds binding chordin-like 2 – biochemical, small-molecule microarray, 635 nm fluorescence, primary screen (AID 1126).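 Also: printed compound slides probed with Chrdl2 protein at 4 µg/mL for 1 h at 4 C; score merges 667 nm emission intensity with signal to noise over three replicate slides.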 The following applies: fluorescence 635 nm, higher = more signal.
Assay [8] has as its target Concanavalin-A (Canavalia ensiformis) (UniProt P02866). Put plainly: compounds binding concanavalin A lectin – biochemical, small-molecule microarray, Alexa647 label, 635 nm, artefact control for SMM control protein annotation, primary screen (AID 1127).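 Also: z combines 667 nm emission intensity with signal-to-noise across three replicate slides.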 Particulars: ConA-A647 binding fluorescence, higher = more signal.
The nature of assay [9]: compounds binding Alexa647 anti-His antibody – biochemical, small-molecule microarray, 635 nm fluorescence, artefact control for SMM control protein annotation, primary screen (AID 1128).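 Also: score merges feature fluorescence with signal-to-noise for each printed compound spot.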 The following applies: higher = more signal.
Assay [10] has as its system Human papillomavirus type 1a E7 protein (residues 1-88). Put plainly: HPV1a E7 small-molecule binders, primary screen, biochemical, small-molecule microarray, residues 1-88, 635 nm (AID 1129). The following applies: small-molecule microarray binding, fluorescence 635 nm; higher = more signal.
The target in assay [11] is Focal adhesion kinase 1 (Homo sapiens) (UniProt Q05397). Put plainly: PTK2 protein binding on printed compound slides – biochemical, small-molecule microarray, 635/667 nm fluorescence, BSA, DTT, primary screen (AID 1130).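 Also: composite of spot emission at 667 nm and signal to noise over triplicate slides.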 Particulars: 635 nm fluorescence, higher = more signal.
Sequence of Focal adhesion kinase 1 (Homo sapiens) (Q05397 whole entry, looked up): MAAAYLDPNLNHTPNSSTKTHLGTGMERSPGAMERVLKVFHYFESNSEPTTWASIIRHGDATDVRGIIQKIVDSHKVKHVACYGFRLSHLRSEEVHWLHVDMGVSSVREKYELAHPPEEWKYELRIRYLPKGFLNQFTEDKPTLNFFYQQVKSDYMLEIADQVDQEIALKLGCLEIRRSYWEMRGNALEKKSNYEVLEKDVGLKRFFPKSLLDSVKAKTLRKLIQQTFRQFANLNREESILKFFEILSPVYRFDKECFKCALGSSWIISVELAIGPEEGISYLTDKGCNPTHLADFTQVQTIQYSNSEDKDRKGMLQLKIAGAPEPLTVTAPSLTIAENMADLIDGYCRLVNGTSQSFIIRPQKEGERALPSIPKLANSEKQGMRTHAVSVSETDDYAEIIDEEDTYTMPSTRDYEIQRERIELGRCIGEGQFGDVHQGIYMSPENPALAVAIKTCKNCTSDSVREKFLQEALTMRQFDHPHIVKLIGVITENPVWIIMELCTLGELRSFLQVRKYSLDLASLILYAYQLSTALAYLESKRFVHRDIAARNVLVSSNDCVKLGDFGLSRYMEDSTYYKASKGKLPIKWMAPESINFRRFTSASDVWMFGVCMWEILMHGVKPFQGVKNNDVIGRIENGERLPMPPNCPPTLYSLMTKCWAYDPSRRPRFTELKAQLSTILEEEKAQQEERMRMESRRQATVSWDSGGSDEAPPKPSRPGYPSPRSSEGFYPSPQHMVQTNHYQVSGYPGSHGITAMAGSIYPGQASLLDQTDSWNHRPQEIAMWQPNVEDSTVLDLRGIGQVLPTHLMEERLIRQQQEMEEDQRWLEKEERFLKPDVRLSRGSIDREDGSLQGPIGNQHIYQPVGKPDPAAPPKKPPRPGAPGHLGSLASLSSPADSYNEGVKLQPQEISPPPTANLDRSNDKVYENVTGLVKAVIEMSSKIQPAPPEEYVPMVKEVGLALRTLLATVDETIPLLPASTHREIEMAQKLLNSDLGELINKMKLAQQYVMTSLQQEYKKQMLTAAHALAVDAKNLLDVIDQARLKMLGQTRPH
For assay [12], the system named is Fibrinogen (Alexa647-labelled). Description: Alexa647-fibrinogen binding to printed small molecules – biochemical, small-molecule microarray, 635/667 nm fluorescence, artefact control for SMM control-protein annotation, profiling panel (AID 1131).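 Also: z-score merges 667 nm fluorescence with per-spot signal-to-noise over triplicate slides.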 Particulars: fibrinogen-A647 binding fluorescence, higher = more signal.
Assay [13] addresses Follistatin (Homo sapiens) (UniProt P19883). Put plainly: FST protein binding to printed compounds – biochemical, small-molecule microarray, 635/667 nm fluorescence, primary screen (AID 1132). The following applies: 635 nm fluorescence, higher = more signal.
Assay [14] has as its target Fibroblast growth factor 2 (Homo sapiens) (UniProt P09038). Description: basic fibroblast growth factor binding to printed compounds – biochemical, small-molecule microarray, 635/667 nm fluorescence, primary screen (AID 1133). Particulars: FGF2, fluorescence 635/667, higher = more signal.
Assay [15] can be described thus: JC-1 mitochondrial potential readout, lung cancer cells – cell-based, A549, JC-1 fluorescence, basal, 24 h, 100 nL, profiling panel (AID 1138).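 Also: A549 lung adenocarcinoma cells under basal conditions with no added stimulus; test concentration not given here.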 The following applies: higher = more signal.
The test system of another assay is Lefty1. Put plainly: Lefty1 protein binding to printed compounds – biochemical, small-molecule microarray, 635/667 nm fluorescence, primary screen (AID 1139). The following applies: fluorescence 635/667, higher = more signal.
For assay [16], the system named is wheat germ agglutinin (Triticum aestivum), Alexa647-labelled. Put plainly: Alexa647-WGA lectin binding to printed small molecules – biochemical, small-molecule microarray, 635/667 nm fluorescence, artefact control for SMM control-protein annotation, profiling panel (AID 1140).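 Also: score merges 667 nm feature emission with signal to noise over triplicate slides.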 Particulars: WGA-A647 binding, 635 nm fluorescence, higher = more signal.
For assay [17], the target named is Luciferin 4-monooxygenase (Photinus pyralis) (UniProt P08659). Description: inhibition of purified Photinus pyralis luciferase – biochemical, luminescence, purified enzyme, 2006 set, primary screen (AID 1141).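 Also: cell-free assay with purified firefly luciferase at 100 ng per well in PBS; test concentration not given here.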 The following applies: purified firefly luciferase, SteadyGlo luminescence, 30 min; higher = more signal, called active from +8 up or from −8 down.
Sequence of Luciferin 4-monooxygenase (Photinus pyralis) (P08659 whole entry, looked up): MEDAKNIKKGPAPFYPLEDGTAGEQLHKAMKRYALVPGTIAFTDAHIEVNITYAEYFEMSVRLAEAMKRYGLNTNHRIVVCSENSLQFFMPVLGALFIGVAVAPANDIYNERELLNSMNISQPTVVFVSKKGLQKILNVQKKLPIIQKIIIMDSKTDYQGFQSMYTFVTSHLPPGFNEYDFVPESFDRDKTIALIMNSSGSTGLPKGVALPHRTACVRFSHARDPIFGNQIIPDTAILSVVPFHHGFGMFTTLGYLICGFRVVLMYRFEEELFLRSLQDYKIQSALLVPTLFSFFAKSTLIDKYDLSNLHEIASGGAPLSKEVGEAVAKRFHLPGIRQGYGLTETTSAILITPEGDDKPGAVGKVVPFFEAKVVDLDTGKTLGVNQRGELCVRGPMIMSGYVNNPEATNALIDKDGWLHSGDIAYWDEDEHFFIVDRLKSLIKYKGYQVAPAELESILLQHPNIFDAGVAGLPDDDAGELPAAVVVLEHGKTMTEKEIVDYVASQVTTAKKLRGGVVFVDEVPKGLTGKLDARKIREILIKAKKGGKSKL

Sequence of Fibroblast growth factor 2 (Homo sapiens) (P09038 whole entry, looked up): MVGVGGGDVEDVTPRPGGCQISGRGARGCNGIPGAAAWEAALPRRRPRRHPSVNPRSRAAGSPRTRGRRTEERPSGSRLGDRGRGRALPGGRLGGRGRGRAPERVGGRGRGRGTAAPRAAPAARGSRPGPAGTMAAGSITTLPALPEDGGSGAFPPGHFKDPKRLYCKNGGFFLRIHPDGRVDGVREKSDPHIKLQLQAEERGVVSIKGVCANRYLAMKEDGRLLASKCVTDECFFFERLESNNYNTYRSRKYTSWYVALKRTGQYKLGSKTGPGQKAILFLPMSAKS
Sequence of Concanavalin-A (Canavalia ensiformis) (P02866 whole entry, looked up): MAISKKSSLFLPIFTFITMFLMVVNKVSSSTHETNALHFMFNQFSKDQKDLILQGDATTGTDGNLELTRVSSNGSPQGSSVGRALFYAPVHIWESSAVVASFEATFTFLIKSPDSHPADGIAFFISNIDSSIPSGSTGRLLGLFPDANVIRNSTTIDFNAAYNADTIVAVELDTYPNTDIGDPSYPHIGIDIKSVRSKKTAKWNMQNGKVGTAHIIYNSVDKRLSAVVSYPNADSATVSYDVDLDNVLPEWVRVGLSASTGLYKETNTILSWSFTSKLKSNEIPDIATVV
Sequence of Follistatin (Homo sapiens) (P19883 whole entry, looked up): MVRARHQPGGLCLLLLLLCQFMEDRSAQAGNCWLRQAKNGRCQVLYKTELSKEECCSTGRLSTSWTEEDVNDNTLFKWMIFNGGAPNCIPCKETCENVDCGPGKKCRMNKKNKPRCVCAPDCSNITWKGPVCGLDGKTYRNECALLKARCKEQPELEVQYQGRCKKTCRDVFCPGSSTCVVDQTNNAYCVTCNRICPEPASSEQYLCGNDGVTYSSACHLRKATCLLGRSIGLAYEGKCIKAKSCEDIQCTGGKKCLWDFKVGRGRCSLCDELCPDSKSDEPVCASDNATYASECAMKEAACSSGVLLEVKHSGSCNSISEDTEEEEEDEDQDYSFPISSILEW

Turning to `CCCNC(=O)[C@@]1(Sc2ccc(C)cc2)CC(=O)N(Cc2ccccc2Cl)[C@@H]1c1ccc(CO)cc1`, the composite z-score with Albumin (Bos taurus) is 0.694; in assay [2] it was 0.308; in [3] it was -0.0906; in [4] it was 0.572; in assay [5], 1.67; in assay [6], 1.2. Besides, the composite z-score with Sam68 (KHDRBS1) came to 1.31; in assay [7], 0.725; in [8], 1.12; in assay [9], 1.12; in assay [10], 1.15; in assay [11], 0.29. Also, the composite z-score in [12] came to 0.789; in assay [13] it was 1.42; in assay [14], 1.6; with Lefty1, 1.19; in assay [16], 1.18. For the same compound, the composite Z-score in assay [1] was 0.165 (inactive). Moreover, the z-score in [15] is 1.02; in assay [17] it was -0.0629 (inactive).
For the compound `O=C1C2C=CC(C(O)C(c3ccccc3)c3ccccc3)N(Nc3ccc([N+](=O)[O-])cc3)C2C(=O)N1c1ccccc1` (stereo not given), the composite z-score is 0.751 with Albumin (Bos taurus); 0.272 in assay [2]; -0.115 in [3]; 0.733 in assay [4]; 3.13 in assay [5]; 0.953 in [6]. Moreover, the composite z-score is 1.33 in the assay with Sam68 (KHDRBS1); 0.0427 in assay [7]; 1.17 in [8]; 1.79 in [9]; 1.24 in assay [10]; 0.248 in assay [11]. The composite z-score is 0.953 in [12]; 1.04 in assay [13]; -0.255 in assay [14]; 0.35 with Lefty1; 1.28 in assay [16]. In assay [1], the composite Z-score was -0.214 (inactive). Also, the z-score was -0.351 in assay [15] and 1.66 (inactive) in [17].
`NC(=O)NCC#Cc1ccc2c(c1)[C@]1(C(=O)N2)[C@H](c2ccccc2OCCO)N2[C@H](c3ccccc3)[C@H](c3ccccc3)OC(=O)[C@H]2[C@@H]1C(=O)N1CCN(c2ncccn2)CC1`: the composite z-score with Albumin (Bos taurus) was 0.0405; in assay [2], 0.0539; in [3] it was -0.0907; in assay [4], 0.335; in [5] it was 1.82; in [6] it was 0.614. Also, the composite z-score with Sam68 (KHDRBS1) stood at 1.29; in assay [7] it was 0.326; in assay [8], 0.946; in [9] it was 0.997; in assay [10], 1.19; in assay [11], 0.695. The composite z-score was 0.814 in assay [12]; 1.08 in [13]; 1.03 in assay [14]; 0.347 with Lefty1; 0.438 in [16]. In assay [1], the composite Z-score was 0.39 (inactive). Also, the z-score in assay [15] is -0.77; in assay [17], -0.538 (inactive).
For `COc1cccc([C@H]2N[C@H](C(=O)O)CC[C@@H]2C)c1`, the composite z-score with Albumin (Bos taurus) is -0.207; in [2], -0.15; in assay [3], -0.129; in [4] it was 0.0689; in assay [5], -0.146; in assay [6], -0.283. Further, the composite z-score came out at 0.0672 with Sam68 (KHDRBS1); 0.135 in assay [7]; 0.334 in [8]; 0.184 in assay [9]; 0.335 in assay [10]; 0.163 in assay [11]. The composite z-score in [12] is 0.363; in assay [13], 0.0807; in assay [14], -0.0305; in the assay on Lefty1, 0.223; in [16], -0.208. For the same compound, the composite Z-score in assay [1] is -0.269 (inactive). The z-score in assay [15] is -0.14; in assay [17] it was -0.128 (inactive).
Take `CCCCCCc1nc(C2CC2)c(C)c2c1[Si](C(C)C)(C(C)C)OC2`: the composite z-score with Albumin (Bos taurus) is -1.57; in assay [2], -0.0647; in assay [3], -0.0942; in [4], -0.364; in assay [5] it was -0.641; in assay [6], -0.35. The composite z-score is -1.28 in the assay on Sam68 (KHDRBS1); 0.63 in assay [7]; -0.693 in assay [8]; -0.095 in [9]; -1.51 in assay [10]; -0.695 in [11]. The composite z-score in assay [12] was -0.687; in assay [13], -0.0256; in assay [14], -0.0723; in the assay with Lefty1, -0.238; in assay [16], -0.982. In addition, the composite Z-score in assay [1] is 0.485 (inactive). Also, the z-score in assay [15] was -0.451; in assay [17] it was -0.441 (inactive).
Take `COc1cc2c(cc1OC)CN(C(=O)[C@@H]1[C@H]3C(=O)O[C@H](c4ccccc4)[C@H](c4ccccc4)N3[C@H](c3ccccc3OCCO)[C@@]13C(=O)Nc1ccccc13)CC2`: the composite z-score in the assay with Albumin (Bos taurus) was 0.665; in assay [2], 0.746; in [3] it was -0.112; in [4] it was 0.609; in assay [5] it was 0.938; in [6] it was 1.31. For the same compound, the composite z-score in the assay on Sam68 (KHDRBS1) is 1.2; in assay [7] it was 0.182; in assay [8] it was 0.997; in assay [9] it was 2.5; in assay [10] it was 1.22; in assay [11] it was 0.702. Besides, the composite z-score in assay [12] is 0.833; in [13] it was 0.666; in [14] it was 0.465; with Lefty1, 0.0595; in [16], 0.849. Also, the composite Z-score in assay [1] is -0.316 (inactive). For the same compound, the z-score was 0.447 in assay [15] and -1.38 (inactive) in assay [17].
